Screens as filed in PubChem.
LASV entry inh = Lassa virus entry inhibition. Lassa virus pseudotyped entry inhibition, cell-based qHTS. Potency, µM (doses to about 49.2 µM), for inactives: top-dose activity change, negative = inhibition, usual class: inhibitors. hit rate 4.1% among 18,000. AID 720533
MARV entry inh = inhibitors of Marburg virus binding or entry into cells. Marburg virus pseudotype entry/binding inhibition, cell-based. Potency, µM (doses to about 49.2 µM), inactives show at the top dose activity change, negative = inhibition, most hits filed as inhibitors. hit rate 6.5% among 18,000. AID 720532
Numbers without * were called inactive; ? = inconclusive; · = no result given; ! = a repeat was not active; [ ] = remark or other dose. Shown are actives, neighbours in structure and some others; about 8.6% of the full set was active somewhere. The call rests on the fitted dose curve; tested in HEK293 cells. On the % scale 0 is the no-effect control and ±100 the full control effect; potency means the concentration at half of the fitted maximal effect.

SMILES	LASV entry inh	MARV entry inh
O[C@@](CCN1CCCCC1)(c1ccccc1)[C@@H]1C[C@H]2C=C[C@@H]1C2	-9.6%[17.8 µM]	?
FC(F)(F)c1cccc(N2CCNCC2)c1	28.2µM*	28.2µM*
COc1cc(N)c(Cl)cc1C(=O)CCC1CCN(CCNS(C)(=O)=O)CC1	?	31.6µM*!
CC(=O)c1ccc(OCc2cn(CC(=O)c3ccc(O)cc3)nn2)c(F)c1	-21.3%	6.9%
COC(=O)c1cc(CNC(=O)c2cccc(F)c2)cc(NC(=O)c2ccccc2OC)c1	?	141µM*
O=C(Nc1cccc(Cl)c1)OCC#CCCl	-29.3%	11.2µM*
C[N+]1(C)[C@@H]2CC[C@H]1CC(OC(=O)c1c[nH]c3ccccc13)C2 (some centres undefined)	-7.8%	6.1%
CN(CCO)C(=O)c1cn(C2CCN(Cc3ccc4ccccc4c3)CC2)nn1	-3.7%	-28.8%
O=C(O)c1cc(O)c(O)c(O)c1	11.2µM*	3.16µM*
O=C(CCl)c1ccc(Cl)cc1Cl	12.6µM*	8.91µM*
COc1cc(CN2CCOc3ccc(CN4CCC(Oc5cccnc5)CC4)cc3C2)ccc1F	-9.8%	?
CC=CC(=O)C[C@H]1CC[C@@H](C)[C@@H](CCO)O1	0.0%[8.59 µM]	32.9%[8.59 µM]
CC/C(=C(/CC)c1ccc(OP(=O)(O)O)cc1)c1ccc(OP(=O)(O)O)cc1	-13.8%	8.0%
O=C(c1cccs1)N1C[C@H](O)[C@H](n2cc(C3CC3)nn2)C[C@@H]1c1ccccc1	-17.2%	-7.4%
CCN(CC)CCC[C@H](C)Nc1ccnc2cc(Cl)ccc12	23.6%[17.8 µM]	-21.6%[17.8 µM]
CN1C2CCC1CC(OC(c1ccc(F)cc1)c1ccc(F)cc1)C2 (centres undefined)	?	5.62µM*
COc1cc(CN2CCOc3ccc(CN4CCN(CCO)CC4)cc3C2)ccc1F	13.8%	3.2%
CNc1ccc2oc(C[C@@H]3OC4(CC[C@@H]3C)O[C@H]([C@@H](C)C(=O)c3ccc[nH]3)[C@H](C)C[C@H]4C)nc2c1C(=O)O (some centres undefined)	2.82µM*	2.82µM*
C=C[C@@]1(C)CCC=C2C(=O)CCC[C@H]21	-27.4%[8.59 µM]	?
CCC(=O)N[C@@H]1c2ccccc2C2(CCN(Cc3ccccn3)CC2)[C@H]1OC	-3.8%	9.1%
CCCCc1c(O)n(-c2ccccc2)[nH]c1=O	10µM*	-2.4%
Fc1ccc(-c2ncn(C3CCNCC3)c2-c2ccnc(Oc3ccc(F)c(F)c3)n2)cc1	?	3.53µM*
CC(CCN1CCCc2nc(C)c(C)cc21)=NO[C@@H](C)CN1CCCCc2nc(C)c(C)cc21	4.0%[8.59 µM]	-28.4%[8.59 µM]
C[C@H]1COc2cccc(F)c2S(=O)(=O)N1	18.8%	22.5%
CO[C@@H]1c2ccccc2[C@H]2C(C(=O)O)c3c(n(C)c4ccccc34)[C@H]2[C@H]1C (some centres undefined)	-21.9%[8.59 µM]	29.1%[8.59 µM]
SMILES	LASV entry inh	MARV entry inh
O=C(NCC1CC1)c1ccc(-c2cccc(C(=O)NC3CC3)c2)cc1	36.4%	35.7%
COC(=O)C1=C(C#N)NC(C)=C(C(=O)OC(C)C)C1c1cccc([N+](=O)[O-])c1 (centres undefined)	-25.1%	?
COC(=O)C1=C(C)NC(C)=C([N+](=O)[O-])C1c1ccccc1C(F)(F)F (centres undefined)	-28.9%	-26.9%
CN1C[C@H](CNC(=O)OCc2ccccc2)C[C@H]2c3cccc4c3c(cn4C)C[C@@H]21	?	10µM*
CCOC(=O)C1OC1C(=O)N[C@@H](CC(C)C)C(=O)NCCC(C)C (some centres undefined)	-4.2%	5.01µM*
CO[C@@]12C[C@@H](COC(=O)c3cncc(Br)c3)CN(C)[C@H]1Cc1cn(C)c3cccc2c13	3.7%	-1.2%
COC(=O)c1cccc(C(=O)N2CCc3c(C(=O)OC)c(OCc4ccccn4)cc(=O)n3CC2)c1	3.6%	-16.4%
C#CCN1C(=O)[C@@]2(CC(C)=CC[C@@H](C)O2)c2ccccc21	-23.9%[8.59 µM]	16.3%[8.59 µM]
CC(CCN1CCCc2nc(C)c(C)cc21)=NO[C@H](C)c1cn([C@H](CO)Cc2ccccc2)nn1	0.6%[8.59 µM]	?
N=C1N=C(N)c2cc3ccccc3cc21	35.5µM*	20µM*
O=C1CS(=O)(=O)N(Cc2ccccc2)[C@H]1Cc1ccccc1	3.4%	20.9%
COc1ccc(CN2CCCC(c3nc(C)ncc3-c3ccc(F)cc3)C2)c(OC)c1OC (centres undefined)	-8.5%	-14.6%
CN(C)C1CCc2[nH]c3ccc(NC(=O)c4ccc(F)cc4)cc3c2C1 (centres undefined)	-20.3%	11.2µM*
Cn1ccc2c(C=Cc3ccc(F)cc3)cc3c(c21)C1CCC3O1 (centres undefined)	-0.4%	-19.8%
Cc1ncc2c(c1CNS(=O)(=O)c1cccs1)CCN(C(=O)/C=C/c1cc(F)cc(F)c1)C2	-23.2%	-17.9%
CC(=CCO)CCO	13.9%[8.59 µM]	1.8%[8.59 µM]
